Screening results as filed in PubChem.
Rows were chosen to be rich in hits. Some 11% of all compounds tested hit in one or more screens of this group.
IMPase inh = cell-permeable inhibitors of inositol monophosphatase (IMPase); AID 901; P97697; inhibition (IP1 accumulation), % at 46.1 µM; CHO-M1 cells, IP1 accumulation, HTRF TR-FRET ratio; 120,000 tested, under 10 active; active means well fitted curve in the direction sought with a large enough effect in the signal ratio, not every such curve was filed as active; inconclusive means small, poorly fitted or top-dose-only effect, or a change in a side signal; inactive means no such curve, though single readings can be large or run the other way; the % refers to the signal ratio;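 further: cells stimulated with carbachol in lithium chloride buffer; plate controls were DMSO basal wells for no effect and reference inhibitor wells for full effect; higher means more IMPase inhibition seen as more IP1 and lower FRET ratio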
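Carbachol-driven Gq signalling in CHO-M1 cells (2000/well) generates IP1. Compounds that block IMPase raise IP1 and so reduce the FRET signal from Eu-anti-IP1 and d2-IP1 after a 10 min room-temperature lysis.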
IMPase Li inh = membrane-permeable IMPase blocker, potentiated with lithium | CHO-M1 cells, IP1 TR-FRET (IP-One), carbachol + lithium | Potency, µM (highest dose often 59.4 µM), for the others: at the top dose activity, negative = IMPase inhibition, actives largely listed as inhibitors | hit rate 0.35% among 210,000 | AID 1457;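 further: IP1 builds up when IMPase is blocked and the TR-FRET signal falls; potency means the concentration at half of the fitted maximal effect; plate controls were basal vehicle for no effect and high inhibitor control for full effect; nearly all actives have a fitted effect of over 50% in size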
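IP1 accumulation measured by competitive TR-FRET in lysed CHO-M1 cells after 30 min compound exposure at 37C, with a small lithium addition to potentiate weak responses. Hill-equation AC50 from ratio and donor-channel data.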
PNC inhibitor = blocks assembly of the perinucleolar compartment | PC3M PTB-GFP, PNC prevalence imaging, 16 h; active compounds read low | activity change (PNC), negative = inhibition, % at 10 µM | hit rate 3.1% among 140,000 | AID 2417;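 active means readout at or below -70, meaning at least 70% loss of cells showing the perinucleolar compartment, a nuclear body marking cancer cells; inconclusive means readout between -30 and a set limit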;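 further: plate controls were DMSO wells for no effect and camptothecin positive control wells for full effect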
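PC3M cells stably expressing PTB-GFP, 750–1000 cells/well, treated 16 h at 37 °C with compound (23 nl of library stock), in duplicate. After paraformaldehyde fixation and Hoechst stain, imaged at 20x; PNC prevalence scored by image analysis.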
ALOX12 inhib = 12-hLO (ALOX12) enzyme inhibition; purified 12-hLO, xylenol orange hydroperoxide absorbance; AID 1452; Potency, µM (titrated, usually from 57.1 µM), for the others: top-dose activity change, negative = inhibition, most hits filed as inhibitors; hit rate 0.12% among 150,000; further: potency means the concentration at half of the fitted maximal effect; nearly all actives have a fitted effect of over 55% in size
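Xylenol orange chromogenic assay: hydroperoxide from 12hLO oxidises Fe(II), giving red-shifted Fe(III)-XO absorbance. Conditions: 150 nM enzyme, 40 uM arachidonic acid, 25 mM Hepes pH 7.0, 0.01% Triton X-100, 30 min, room temperature.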
ALDH1A1 inh = blocks purified human ALDH1A1 activity. P00352. Purified ALDH1A1, NADH fluorescence, propionaldehyde substrate. Potency, µM (series often up to 75.3 µM), inactives show at the highest dose activity, negative = inhibition, usual class: inhibitors. hit rate 7.3% among 220,000; active means well fitted inhibition curve with a large enough effect, not every such curve was filed as active; inconclusive means small, poorly fitted or top-dose-only effect, or another doubt; inactive means no such curve, though single readings can be large or run the other way;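 further: potency means the concentration at half of the fitted maximal effect; plate controls were no enzyme wells and a reference inhibitor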
Target sequence (P00352 whole entry, looked up): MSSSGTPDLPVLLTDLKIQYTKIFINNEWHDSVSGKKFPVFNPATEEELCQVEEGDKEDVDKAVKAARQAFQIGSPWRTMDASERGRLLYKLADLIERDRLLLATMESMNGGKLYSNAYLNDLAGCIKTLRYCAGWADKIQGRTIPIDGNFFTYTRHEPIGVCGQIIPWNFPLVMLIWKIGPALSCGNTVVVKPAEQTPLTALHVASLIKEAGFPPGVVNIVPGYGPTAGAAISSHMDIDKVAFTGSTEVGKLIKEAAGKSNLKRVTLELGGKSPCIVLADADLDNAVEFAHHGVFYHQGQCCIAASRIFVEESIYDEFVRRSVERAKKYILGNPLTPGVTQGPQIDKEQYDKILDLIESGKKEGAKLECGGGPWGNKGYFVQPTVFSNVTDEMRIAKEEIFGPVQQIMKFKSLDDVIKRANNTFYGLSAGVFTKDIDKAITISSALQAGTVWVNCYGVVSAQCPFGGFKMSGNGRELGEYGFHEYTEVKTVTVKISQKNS
HPGD inh = inhibitors of human 15-hydroxyprostaglandin dehydrogenase (HPGD); P15428; purified HPGD, NADH fluorescence kinetic, PGE2 substrate; Potency, µM, for inactives: top-dose activity change, negative = inhibition, actives largely listed as inhibitors; hit rate 4.3% among 150,000; AID 894; active means well fitted inhibition curve with a large enough effect, not every such curve was filed as active; inconclusive means small, poorly fitted or top-dose-only effect, or another doubt; inactive means no such curve, though single readings can be large or run the other way; further: potency means the concentration at half of the fitted maximal effect
Target sequence (P15428 whole entry, looked up): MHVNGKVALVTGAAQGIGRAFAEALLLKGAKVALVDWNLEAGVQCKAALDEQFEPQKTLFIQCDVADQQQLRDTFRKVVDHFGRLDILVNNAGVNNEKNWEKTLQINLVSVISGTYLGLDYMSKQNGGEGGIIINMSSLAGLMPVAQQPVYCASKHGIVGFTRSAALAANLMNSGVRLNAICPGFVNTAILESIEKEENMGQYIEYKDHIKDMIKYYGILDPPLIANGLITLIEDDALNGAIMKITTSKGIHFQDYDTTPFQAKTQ
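NADH formation kinetics: reaction with 30 uM PGE2 and 1 mM NAD+ (final), 20 nM enzyme, Tris-HCl pH 8 with Tween 20, after 15 min compound preincubation at room temperature. Fluorescence change, last versus first of five reads.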
An asterisk follows results filed as active; ? = inconclusive; · = no result shown; ! = a repeat was not active; [ ] = another dose, or the depositor's remark. Unless noted, the call rests on the fitted dose curve; in most records, active means well fitted curve in the direction sought with a large enough effect; inconclusive means small, poorly fitted or top-dose-only effect, or another doubt; inactive means no such curve, though single readings can be large; an effect the other way counts as inactive or inconclusive. Unless noted, on the % scale 0 is the no-effect control and ±100 the full control effect.

SMILES	IMPase inh	IMPase Li inh	PNC inhibitor	ALOX12 inhib	ALDH1A1 inh	HPGD inh
COc1cc(N2CCCC2)c(OC)cc1/C=C(/C#N)c1cccc(F)c1	-0.8	31.4%[38.3 µM]	-88.7*	-19.5%	?	-25.1%
COc1ccc(CC(=O)Nc2ccc(S(=O)(=O)NCC3CCCO3)cc2)cc1 (stereo unspecified)	18.2	9.8%	7.5	0.0%	10µM*	22.4µM*
Cc1ccnc(NC(=O)CCC(=O)N(CC(=O)NC2CCCCC2)Cc2ccccc2)c1	·	15.4%	·	·	6.4%	·
CC12C=C(/C=C/CCc3ccco3)C(C)(C1)[C@H](CCc1ccco1)CC2=O (stereo partly specified)	·	7.5%	·	1.4%	?	-3.9%
Cc1noc(C)c1C(=O)N1CCC2(CCN(C(=O)Nc3ccccc3)CC2)CC1	·	0.6%	·	3.6%	?	-8.4%
CC(NC(=O)/C(C#N)=C/c1cccs1)c1ccccc1 (stereo unspecified)	·	14.3%	·	·	?	·
CCOC(=O)N1CCC(NC(=O)c2cnn3c2NC(c2ccco2)CC3C(F)(F)F)CC1 (stereo unspecified)	6.1	-9.0%[38.3 µM]	9.5	-2.4%	?	-8.7%
COc1ccccc1NS(=O)(=O)c1ccc(O)c(C(=O)OCC(=O)N2c3ccccc3CC2C)c1 (stereo unspecified)	·	4.7%	·	·	7.94µM*	·
COC(=O)[C@H](CCCN=C(N)N)NC(=O)CCCc1c(-c2ccccc2)[nH]c2c(F)cc(F)cc12	·	7.1%	·	1.1%[0.00818 µM]	-8.2%	-11.6%
N#Cc1c(SCC(N)=O)nc2c(c1-c1ccc(O)cc1)CCCC2	-1.5	31.3%[38.3 µM]	?	-3.3%	7.08µM*	-23.5%
CCOC(=O)c1c(NC(=O)c2noc(C)c2[N+](=O)[O-])sc(C(C)=O)c1C	·	0.9%	·	·	25.1µM*	·
O=C(CNC(=S)N(Cc1ccccc1F)C1CCCCC1)NCCN1CCOCC1	·	-7.5%	·	·	1.89µM*	·
O=C(CSCc1c(Cl)cccc1Cl)Nc1ccc2c(c1)OCCO2	·	0.9%	-83.4*	-2.8%	?	-14.8%
O=C(Cn1cnc2c(nnn2Cc2ccccc2F)c1=O)N1CCN(c2ccccc2)CC1	7.5	17.0%	-82.7*	7.6%	?	-16.4%
CC(=O)c1cc(NC(=O)c2ccccc2)c(=O)oc1C	·	8.8%	·	·	20µM*	·
O=C(Oc1ccccc1)N1CCC2(CCCN(c3ccccn3)C2)CC1	·	28.4%	·	0.0%	?	-25.3%
C=CCN1c2ccccc2[C@]23C[C@@H](C(=O)OC)N(S(=O)(=O)c4c(C)noc4C)C2=NC(C(=O)OC)=C(C(=O)OC)[C@H]13	·	3.0%	·	1.4%[11.4 µM]	2.9%[13.5 µM]	3.1%
CCCCCC(=O)N1CCN(CCN=CC2=C(O)CC(c3ccc(OC)c(OC)c3)CC2=O)CC1 (stereo unspecified)	3.6	39.7%[38.3 µM]	?	1.4%	22.4µM*	-3.2%
Cc1cc(OC(C)C)c2c(-c3ccccc3)cc(=O)oc2c1	2.0	29.4%[38.3 µM]	0.5	0.7%	?	?
COc1ccc(CNC(=O)C(=O)NCc2cccnc2)cc1	·	-2.6%	·	·	0.0%	·
OCC1(Cc2ccccc2)CCCN(Cc2ccc(-c3ccco3)cc2)C1 (stereo unspecified)	·	19.8%	·	·	25.1µM*	·
CC1CCOC(c2coc3ccccc3c2=O)O1 (stereo unspecified)	·	-1.0%	13.5	2.1%	20µM*	-15.1%
O=C(O)C1C2C=CC(C2)C1C(=O)NC1CCS(=O)(=O)C1 (stereo unspecified)	5.5	-4.9%[38.3 µM]	30.3	0.0%	22.4µM*	-11.5%
CC1(C)CC23C(=O)CCC(O)C2(C)CCC13 (stereo unspecified)	·	-12.8%	·	2.0%	?	-4.0%
CN(C)C(=O)c1ccc(-c2cncnc2N2CCNCC2)cc1	·	20.6%	·	·	10.7%	·
SMILES	IMPase inh	IMPase Li inh	PNC inhibitor	ALOX12 inhib	ALDH1A1 inh	HPGD inh
COc1ccc2c(c1)O[C@@H](c1ccc3c(c1)OCO3)[C@H](O)C2=O	·	11.7%	·	·	-6.3%	-6.0%
S=c1[nH]c2ccccc2s1	·	5.3%	·	-4.0%[0.00818 µM]	11.2µM*	25.1µM*
O[Si@](CCCN1CCCCC1)(c1ccc(F)cc1)C1CCCCC1	14.4	·	·	12.8%	·	·
O=C(O)CCCCCCNS(=O)(=O)c1ccccc1	4.1	-7.3%[38.3 µM]	23.5	5.0%	?	-16.9%
Cc1ccc(NC(=O)CN(CCc2ccccc2)S(=O)(=O)c2ccccc2)c(C)c1	4.6	·	·	·	·	·
COc1ccc(-n2c(=O)c(C)nc3cnc(N(C)C)nc32)cc1	·	-0.3%	·	4.4%	?	-8.3%
Cc1nnc(C)n1/N=C/c1cccn1C	-4.6	-2.6%[38.3 µM]	18.5	-3.3%	-1.7%	3.5%
Cc1[nH]n(-c2ncc(-c3ccccc3)s2)c(=O)c1C(c1ccc(Br)cc1)C(C#N)C#N (stereo unspecified)	·	8.7%	-5.8	-3.3%	12.6µM*	10µM*
Nc1nc2c(nc(Br)n2C2OC(CO)C(O)C2O)c(=O)[nH]1 (stereo unspecified)	·	0.0%	·	-0.5%	3.1%	-5.9%
CCc1cccc(C)c1NC(=O)CSc1nc2ccc(N3C(=O)c4ccccc4C3=O)cc2s1	-7.8	15.8µM*	36.5	-4.5%	4.0%	-9.8%
CC(=O)[C@@H]1[C@@H]2C(=O)N(Cc3ccccc3)C(=O)[C@@H]2C2c3ccccc3C=CN21 (stereo partly specified)	3.6	2.6%[38.3 µM]	-19.1	-7.0%	20µM*	?
Cc1ccccc1-c1cc(C(=O)Nc2sc(C)c(C)c2C(N)=O)c2ccccc2n1	29.5	49.5%[38.3 µM]	-0.2	-11.0%	?	31.6µM*
CC(C)c1nc2oc3c(NCC4CCCO4)ncnc3c2c2c1CCC2 (stereo unspecified)	4.2	11.5%[38.3 µM]	-97.9*	-1.1%	?	?
CN(C)c1ccc(C2NCC(CCl)O2)cc1 (stereo unspecified)	7.7	20.7%[38.3 µM]	-21.7	-1.4%	1.41µM*	-4.7%
Clc1ccc(-c2nc3ccccn3c2Nc2ccc3c(c2)OCCO3)s1	1.6	·	·	·	·	·
COC(=O)N[C@@H](CCc1ccccc1)[C@]1(C(C)=O)CCCC1=O	·	17.8%	·	·	-2.1%	-10.9%
CN(C)c1ccc(/C(=N\O)c2ccccc2)cc1	0.0	22.7%[38.3 µM]	?	-3.6%	?	?
CC(C)(C)n1ncc2c(=O)n(CC(=O)NCCc3ccccc3)cnc21	12.4	-1.1%	-11.1	8.7%	2.5%	-21.0%
COc1ccc(Oc2nc3c(c(=O)n(Cc4ccccc4Cl)c(=O)n3C)n2C)cc1	-0.4	·	·	·	·	·
COc1cccc(Cn2nnc(C(=O)Nc3cc(C)ccc3OC)c2N)c1	9.6	25.1µM*	-16.3	-7.1%	?	?
COC(=O)C(C)c1ccc(C(=O)c2cccs2)cc1 (stereo unspecified)	·	23.1%	·	-3.6%	-1.5%	14.1µM*
CCOc1cccc(C(=O)NC(=S)Nc2ccccc2)c1	·	8.7%	6.9	?	17.8µM*	-19.6%
CCN(CC)c1ccc(/C=C2/SC(=O)N(C(C)C)C2=O)o1	·	11.3%	?	-3.0%	2.51µM*	-20.2%
O=C1CN(C(=O)COC(=O)CCSc2ccccc2Cl)c2ccccc2N1	-1.9	29.7%[38.3 µM]	24.1	-0.4%	14.1µM*	17.8µM*
O=C(Nc1ccc2nc(-c3ccc(Br)o3)[nH]c2c1)c1ccco1	5.8	-2.9%[38.3 µM]	-21.9	-1.9%	-9.4%	-19.6%
